Test results from the supplement of paper PMC3334620.
The full ranking holds about 33,000 sequences; the median of “E-score (-0.5 to 0.5)” is about -0.041, and the highest 2% start at about 0.37. For the sample, the highest values were picked, then their nearest neighbours and some sequences at random.

Biological target: T1, Ecm22 (UniProt Q05958)
T1 sequence: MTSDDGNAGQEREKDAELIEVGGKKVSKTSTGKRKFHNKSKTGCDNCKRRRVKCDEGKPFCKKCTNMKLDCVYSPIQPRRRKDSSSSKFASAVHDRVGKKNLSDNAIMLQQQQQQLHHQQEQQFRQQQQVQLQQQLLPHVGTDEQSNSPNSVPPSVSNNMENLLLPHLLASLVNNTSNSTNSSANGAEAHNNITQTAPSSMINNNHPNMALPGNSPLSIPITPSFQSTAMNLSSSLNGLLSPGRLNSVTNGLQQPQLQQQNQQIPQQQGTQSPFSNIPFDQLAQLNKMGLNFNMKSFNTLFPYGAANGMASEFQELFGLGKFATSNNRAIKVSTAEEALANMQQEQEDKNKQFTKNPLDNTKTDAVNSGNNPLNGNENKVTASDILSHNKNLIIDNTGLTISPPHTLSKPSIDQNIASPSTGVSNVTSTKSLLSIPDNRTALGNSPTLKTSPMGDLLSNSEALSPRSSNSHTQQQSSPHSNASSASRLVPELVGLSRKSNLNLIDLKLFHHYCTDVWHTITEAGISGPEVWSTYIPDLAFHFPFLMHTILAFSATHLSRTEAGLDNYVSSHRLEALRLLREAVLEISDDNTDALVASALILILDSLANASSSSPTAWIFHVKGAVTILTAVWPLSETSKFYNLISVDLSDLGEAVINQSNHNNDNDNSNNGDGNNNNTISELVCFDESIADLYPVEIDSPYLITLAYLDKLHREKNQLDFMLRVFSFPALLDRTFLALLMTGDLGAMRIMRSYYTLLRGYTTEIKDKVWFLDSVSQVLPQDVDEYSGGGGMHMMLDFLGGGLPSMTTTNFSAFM
Assay: PBM E-score (8-mer binding enrichment) (E-score (-0.5 to 0.5)); higher = stronger / more preferred TF binding
Conditions: protein concentration: 200 nM; construct: GST-full length
Procedure, shortened: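 Yeast transcription factors carrying a GST tag, as full-length proteins or DNA-binding domains, were produced by PURExpress in vitro transcription/translation. About 100-200 nM protein was applied to universal all-10-mer Agilent arrays, double-stranded by primer extension on fresh or once-stripped slides. Bound protein was detected with fluorescent anti-GST, and scans were normalised with masliner. The Universal PBM Analysis Suite gave each ungapped eight-base word, pooled with its reverse complement, an E-score, a modified Wilcoxon-Mann-Whitney statistic.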

Row | Sequence | PBM E-score
1 | GATTAGCC | 0.0338
2 | AGTATGGA | -0.115
3 | CTCGTTAC | 0.371
4 | ACCATTTG | -0.0622
5 | GCGTTGAA | 0.218
6 | CCTCATAG | -0.183
7 | CGTACAGC | 0.427
8 | GAATTGTC | -0.0741
9 | ACTCACGG | 0.034
10 | ACCGTCGT | 0.404
11 | AAGTTTGT | -0.176
12 | CATCGTAA | 0.381
13 | CCGTATAG | 0.465
14 | AACGCTTG | -0.121
15 | CCTAAGTA | 0.0729
16 | GTCTCGGA | 0.242
17 | CTCTTAAC | 0.0664
18 | AACGCGTT | 0.212
19 | CTAAGGGA | 0.0248
20 | AGACGACT | 0.065
21 | CCACGAGC | -0.0179
22 | AACGAGGT | 0.447
23 | TCCAGGGA | -0.173
24 | AGCCACGC | -0.14
25 | GCTAGCCC | -0.379
26 | ATACGGGA | 0.389

Row | Sequence | PBM E-score
27 | TGAAAAAA | -0.0832
28 | TCGAGCGA | 0.0676
29 | ATACGGAG | 0.385
30 | AATCGTAT | 0.427
31 | GGAAATCC | -0.00159
32 | GCCCCCCA | -0.365
33 | CGCATACC | 0.16
34 | AGATCGTA | 0.389
35 | GCCCGTAA | 0.221
36 | AGTACCTA | -0.104
37 | AGGTACGC | 0.217
38 | ACCGAATA | 0.18
39 | GTCGCTGA | -0.073
40 | CCGCCTAG | -0.193
41 | TCTCTTCA | -0.0952
42 | AGGTCCCC | -0.33
43 | CACCGTAG | 0.0943
44 | CACAGTTC | -0.0557
45 | AATGCAGA | -0.0678
46 | ATGAGCGG | -0.0285
47 | CTGTATAA | 0.0431
48 | CCTTTACG | 0.329
49 | CTAACGAG | 0.331
50 | AAGTTTTC | 0.0919
51 | CTGCCTCA | -0.257
